Out of some 310,000 compounds screened, about 14,000 (4.5%) showed an effect of 50% or more. The effect is printed as a negative number. Only a selection was taken, and strong results are over-represented in it overall.
target: human ether-à-go-go-related gene (hERG) potassium channel (human, UniProt Q12809); assay: primary screen, population patch clamp on CHO cells stably expressing hERG; higher = less effect of the substance
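Further: peak tail current of the secondary pulse compared with the same well before compound.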

human ether-à-go-go-related gene (hERG) potassium channel, sequence (Q12809 whole entry, looked up): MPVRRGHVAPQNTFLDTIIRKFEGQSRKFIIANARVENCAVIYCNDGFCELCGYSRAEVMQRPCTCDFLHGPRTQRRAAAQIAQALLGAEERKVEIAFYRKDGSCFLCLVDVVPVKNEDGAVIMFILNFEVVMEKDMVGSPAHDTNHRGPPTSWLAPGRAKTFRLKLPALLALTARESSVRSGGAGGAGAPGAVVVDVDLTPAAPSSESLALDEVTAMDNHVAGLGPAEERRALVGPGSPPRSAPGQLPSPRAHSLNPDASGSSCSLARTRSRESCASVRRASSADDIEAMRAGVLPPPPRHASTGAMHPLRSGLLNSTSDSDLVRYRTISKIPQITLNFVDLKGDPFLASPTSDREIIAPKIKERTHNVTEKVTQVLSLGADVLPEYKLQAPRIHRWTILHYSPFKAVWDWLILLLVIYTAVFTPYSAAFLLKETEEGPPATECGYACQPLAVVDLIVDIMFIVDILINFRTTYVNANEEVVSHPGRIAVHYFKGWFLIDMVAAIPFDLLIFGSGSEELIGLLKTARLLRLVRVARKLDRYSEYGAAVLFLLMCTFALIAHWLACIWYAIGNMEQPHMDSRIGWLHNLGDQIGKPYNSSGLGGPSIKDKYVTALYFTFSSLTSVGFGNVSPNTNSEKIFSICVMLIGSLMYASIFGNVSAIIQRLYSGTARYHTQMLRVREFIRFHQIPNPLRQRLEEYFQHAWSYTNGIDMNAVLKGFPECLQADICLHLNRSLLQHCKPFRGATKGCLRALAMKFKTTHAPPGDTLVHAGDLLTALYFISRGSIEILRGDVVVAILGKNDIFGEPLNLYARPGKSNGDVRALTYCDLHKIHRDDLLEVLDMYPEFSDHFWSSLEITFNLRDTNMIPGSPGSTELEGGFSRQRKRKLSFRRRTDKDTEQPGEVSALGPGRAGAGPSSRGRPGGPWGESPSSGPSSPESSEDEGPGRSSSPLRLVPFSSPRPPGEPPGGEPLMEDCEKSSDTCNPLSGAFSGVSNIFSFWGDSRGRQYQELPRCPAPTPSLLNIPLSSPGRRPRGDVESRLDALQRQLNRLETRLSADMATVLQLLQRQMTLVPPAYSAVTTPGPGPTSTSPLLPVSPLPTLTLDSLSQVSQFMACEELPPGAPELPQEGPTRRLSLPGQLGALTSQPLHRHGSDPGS

Going from Cc1cc(C)cc(OCC(=O)Nc2ccc(CN3CCCCC3)cc2)c1 to Cc1cc(OCC(=O)Nc2ccc(CN3CCCCC3)cc2)ccc1Cl, the “hERG current change (%, negative = inhibition) at 10uM” value falls from -43.7% to -73.9%.

Going from Cc1cc(OCC(=O)Nc2ccc(CN3CCOCC3)cc2)ccc1Cl to Cc1ccc(OCC(=O)Nc2ccc(CN3CCOCC3)cc2)cc1, the “hERG current change (%, negative = inhibition) at 10uM” value rises from -51.8% to -9.4%.

First: CCOc1ccc(C(=O)Nc2ccc(CN3CCOCC3)cc2)cc1Cl
Second: CCOc1ccc(C(=O)Nc2ccc(CN3CCOCC3)cc2)cc1Br
The “hERG current change (%, negative = inhibition) at 10uM” value of the first is lower: -56% for the first, -46.6% for the second.

Compared with CCOc1ccc(NC(=O)c2ccc(NC(=O)c3ccc(CN4CCOCC4)cc3)cc2)cc1, CCOc1ccc(N2CC(C(=O)NCc3ccc(F)cc3)CC2=O)cc1 (stereo not drawn) is lower in “hERG current change (%, negative = inhibition) at 10uM” value: 9.33% for the first, -27.3% for the second.

First: O=C1CC(=O)N(CCc2ccccc2)C(=O)N1CCc1ccccc1
Second: CCOc1ccc(N2CC(C(=O)NCCCc3ccccc3)CC2=O)cc1 (stereo not drawn)
The “hERG current change (%, negative = inhibition) at 10uM” value of the first is higher: 6.19% for the first, -51.2% for the second.

First: CN(C)S(=O)(=O)c1ccc(NC(=O)CSc2nc3ccccc3n2-c2ccccc2)cc1
Second: O=C(NCc1n[nH]c(=O)c2ccccc12)C1CC(=O)N(c2ccccc2)C1 (stereo not drawn)
The “hERG current change (%, negative = inhibition) at 10uM” value of the first is higher: 24.2% for the first, -1.81% for the second.

First: CCc1cccc(C)c1NC(=S)NCC(c1cccnc1)N1CCOCC1 (stereo not drawn)
Second: Cc1nc2ccccc2c(=O)n1CCN1CCOCC1
The “hERG current change (%, negative = inhibition) at 10uM” value of the first is lower: -14.3% for the first, 4.18% for the second.

Compared with C/C(=N/NC(=O)CNC(=O)c1ccco1)c1ccc(Cl)cc1, CCC(CC)C(=O)Nc1cc(C(=O)NCCc2ccccc2)ccc1Cl is lower in “hERG current change (%, negative = inhibition) at 10uM” value: -1.47% for the first, -8.24% for the second.

Going from O=C(NCc1n[nH]c(=O)c2ccccc12)C1CC(=O)N(c2ccc(Cl)cc2)C1 (stereo not drawn) to Cc1ccc(N2CC(C(=O)NCc3n[nH]c(=O)c4ccccc34)CC2=O)cc1 (stereo not drawn), the “hERG current change (%, negative = inhibition) at 10uM” value rises from -70.7% to -23.8%.

Going from COc1ccc(N2CC(C(=O)OCC(=O)c3ccc(C)cc3)CC2=O)cc1 (stereo not drawn) to CCOc1ccc(N2CC(C(=O)OCC(=O)c3ccc(OC)cc3)CC2=O)cc1 (stereo not drawn), the “hERG current change (%, negative = inhibition) at 10uM” value falls from 13.9% to -56%.

Going from CCOc1ccc(N2CC(C(=O)NCCc3ccc(F)cc3)CC2=O)cc1 (stereo not drawn) to CCOc1ccc(N2CC(C(=O)NCCc3ccc(S(N)(=O)=O)cc3)CC2=O)cc1 (stereo not drawn), the “hERG current change (%, negative = inhibition) at 10uM” value rises from -65.8% to 12.1%.

Compared with CCOc1ccc(N2CC(C(=O)NCCc3ccccc3)CC2=O)cc1 (stereo not drawn), CCOc1ccc(N2CC(C(=O)NCc3ccccc3)CC2=O)cc1 (stereo not drawn) is higher in “hERG current change (%, negative = inhibition) at 10uM” value: -29.6% for the first, -12.3% for the second.

First: COc1ccc(N2CC(C(=O)OCC(=O)c3ccccc3)CC2=O)cc1 (stereo not drawn)
Second: CCOc1ccc(N2CC(C(=O)Nc3nnc(Cc4ccccc4)s3)CC2=O)cc1 (stereo not drawn)
The “hERG current change (%, negative = inhibition) at 10uM” value of the first is lower: -9.34% for the first, 4.73% for the second.

Compared with Cc1cccc(OCCCC(=O)Nc2ccc(S(=O)(=O)N3CCCC3)cc2)c1, Cc1cccc(OCCCCNCc2ccccc2)c1.O=C(O)C(=O)O is lower in “hERG current change (%, negative = inhibition) at 10uM” value: -21.3% for the first, -38.1% for the second.

First: CCOC(=O)c1c(-c2ccc(OC)cc2)oc2ccc(OC(=O)N(C)C)cc12
Second: COc1ccc(-c2cc(=O)oc3c(C)c(OC(C)C(=O)N4C[C@H]5C[C@@H](C4)c4cccc(=O)n4C5)ccc23)cc1 (stereo partly drawn)
The “hERG current change (%, negative = inhibition) at 10uM” value of the first is higher: 10.1% for the first, -47.2% for the second.

Compared with COc1ccc(-c2nn(-c3ccccc3)cc2C2CC(c3cccs3)=NN2C(=O)CCCC(=O)O)cc1 (stereo not drawn), Cc1ccc(C(=O)c2nc(C(=O)NCCO)nc3ccccc23)cc1 is higher in “hERG current change (%, negative = inhibition) at 10uM” value: 17.9% for the first, 25.8% for the second.

Going from O=C(CN1C(=O)NC2(CCCCC2)C1=O)N1CCN(S(=O)(=O)c2ccccc2)CC1 to CCOc1ccccc1N1CC(C(=O)Nc2cc(Cl)ccc2-n2cncn2)CC1=O (stereo not drawn), the “hERG current change (%, negative = inhibition) at 10uM” value falls from 13.8% to -10.3%.

First: O=C(NCCOc1ccc(Cl)cc1)C1CC(=O)N(c2ccc(F)cc2)C1 (stereo not drawn)
Second: Cc1ccc(OCCNC(=O)C2CC(=O)N(c3ccc(C)cc3)C2)cc1 (stereo not drawn)
The “hERG current change (%, negative = inhibition) at 10uM” value of the first is lower: -69.4% for the first, -4.5% for the second.

Compared with CCOc1ccc(N2CC(C(=O)Nc3nnc(CC)s3)CC2=O)cc1 (stereo not drawn), CCOCCc1nnc(NC(=O)C2CC(=O)N(c3ccc(OCC)cc3)C2)s1 (stereo not drawn) is higher in “hERG current change (%, negative = inhibition) at 10uM” value: -53.6% for the first, -18.1% for the second.

First: CCOc1ccc(N2CC(C(=O)Nc3cc(Cl)ccc3-n3cncn3)CC2=O)cc1 (stereo not drawn)
Second: CCOc1ccc(N2CC(C(=O)Nc3ccc(F)cc3F)CC2=O)cc1 (stereo not drawn)
The “hERG current change (%, negative = inhibition) at 10uM” value of the first is lower: -64.2% for the first, -3.45% for the second.

Compared with O=C(NCCOc1ccc(Cl)cc1)C1CC(=O)N(c2ccc3c(c2)OCCO3)C1 (stereo not drawn), CCOC(=O)c1[nH]c(C)c(C(=O)OCC(=O)N(Cc2ccccc2)C(C)C)c1C is higher in “hERG current change (%, negative = inhibition) at 10uM” value: -27.9% for the first, -15.8% for the second.
